The target in test [1] is Estrogen receptor (Homo sapiens) (UniProt P03372). Kind of test: CCTE_Deisenroth_AIME_384WELL_LUC_Inactive: CCTE's 384-well Estrogen Receptor Transactivation Assay without AIME metabolic competence (ERTA luciferase; metabolism negative), Deisenroth Lab (AID 2284038).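 Note: hits raise estrogen receptor luciferase signal so potencies reflect agonists.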 The essentials:
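Chemicals (10-point series, 0.002 - 200 uM) were incubated 2 hours with alginate-water microsphere lids lacking S9, then the conditioned medium was transferred to VM7Luc4E2 breast cells for 24 hour. Luciferase induction was read by bioluminescence, fitted upward relative to 17beta-estradiol.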

The target is the same in test [2]. The test can be described thus: CCTE_Deisenroth_AIME_384WELL_LUC_Shift: CCTE's 384-well Estrogen Receptor Transactivation Assay with AIME metabolic competence data shift (ERTA luciferase; difference in metabolism positive and negative), Deisenroth Lab (AID 2284041; active = hit-call score of the fitted dose curve at least 0.9, where 1 is the maximum; inactive = score below 0.9;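 note: shift is response with S9 minus without S9 so positive means metabolism raised ER signal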). The essentials:
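Here, parent compounds undergo 2 h phase I metabolism by PB/BNF-induced rat S9 before 24 h transactivation in VM7Luc4E2 cells; the curve models S9-positive minus S9-negative response over a 10-point series.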

Test [3] in a line: CCTE_Shafer_MEA_dev_firing_rate_mean: CCTE's Neural Network Formation Assay for Mean Firing Rate, Shafer Lab (AID 2284031; active = hit-call score of the fitted dose curve at least 0.9, where 1 is the maximum; inactive = score below 0.9;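 note: AUC of well mean spike rate recorded on DIV 5 7 9 and 12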;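 for AC50: curve fitted for loss of firing so AC50 reflects decreased mean firing rate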). The method, boiled down: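 Developing rat cortical networks on MEA plates undergo 12-day compound exposure. Firing frequency, averaged across active electrodes, is integrated as area under the curve over four recording days, referenced to DMSO.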
Test [4] can be described thus: CCTE_Shafer_MEA_dev_active_electrodes_number: CCTE's Neural Network Formation Assay for Number of Active Electrodes, Shafer Lab (AID 2284040).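 For AC50: potency for loss of active electrodes versus DMSO so lower counts are hits.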 The essentials:
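Rat cortical primary cultures, 1.5 x 10^5 cells/well, PEI-coated MEA, laminin drop. Continuous exposure DIV 0–12; full media/compound change DIV 5, 9. Readout: electrodes with mean firing ≥5 spikes/min; AUC across days; loss vs DMSO.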

Test [5] in a line: CCTE_Shafer_MEA_dev_burst_rate: CCTE's Neural Network Formation Assay for Burst Rate, Shafer Lab (AID 2284042; active = hit-call score of the fitted dose curve at least 0.9, where 1 is the maximum; inactive = score below 0.9;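 for AC50: potency for loss of burst rate below DMSO control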). The essentials: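 Rat primary cortical cultures on PEI/laminin MEA; compound from plating, re-dosed at DIV 5, 9 media change. Single-electrode bursts/recording length, well mean of active electrodes; AUC over DIV 5–12 recordings; loss-of-signal vs DMSO.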
Test [6] can be described thus: CCTE_Shafer_MEA_dev_bursting_electrodes_number: CCTE's Neural Network Formation Assay for Number of Bursting Electrodes, Shafer Lab (AID 2284043).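 For AC50: potency is for loss of bursting electrodes relative to DMSO.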 The method, boiled down:
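Primary rat cortical neurons were cultured on PEI-coated 48-well MEA plates (16 electrodes/well) and exposed from plating through day 12, with compound renewed at feeds on DIV 5 and 9. Electrodes bursting ≥1 per 2 min were counted on DIV 5, 7, 9, 12; trapezoidal AUC taken.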

The nature of test [7]: CCTE_Deisenroth_AIME_384WELL_CTox_Active: Cytotoxicity Assessment (CTOX) in CCTE's 384-well Estrogen Receptor Transactivation Assay with AIME metabolic competence (metabolism positive), Deisenroth Lab (AID 2284037).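 Note: activity means signal loss indicating cell death.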 The essentials: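 VM7Luc4E2 breast cells received medium pre-incubated 2 h with chemical over alginate microspheres holding induced male Sprague Dawley rat liver S9; viability read 24 h later by protease-substrate fluorescence. Loss of signal, bidirectional fit, 0.002–200 uM.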

Test [8] in a line: CCTE_Deisenroth_AIME_384WELL_CTox_Inactive: Cytotoxicity Assessment (CTOX) in CCTE's 384-well Estrogen Receptor Transactivation Assay without AIME metabolic competence (metabolism negative), Deisenroth Lab (AID 2284039).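 Note: cell viability via live-cell protease substrate cleaved to fluorescent probe.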 The method, boiled down: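 VM7Luc4E2 human breast cells received conditioned medium from a 2 h incubation of chemical with alginate-water microspheres (no S9), then were exposed 24 h. Viability was read as protease-substrate cleavage to a fluorescent probe; loss of signal was fitted bidirectionally over 0.002–200 uM.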

Test [9] in a line: CCTE_Deisenroth_AIME_96WELL_CTox_Active: Cytotoxicity Assessment (CTOX) in CCTE's 96-well Estrogen Receptor Transactivation Assay with AIME metabolic competence (metabolism positive), Deisenroth Lab (AID 2284028). The essentials:
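Chemicals (0.002–200 uM) were first incubated 2 h with alginate-immobilized phenobarbital/beta-naphthoflavone-induced male rat liver S9; conditioned medium then went onto VM7Luc4E2 cells for 24 h, with viability read by protease-substrate fluorescence, fitted bidirectionally.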

Test [10] in a line: CCTE_Deisenroth_AIME_96WELL_CTox_Inactive: Cytotoxicity Assessment (CTOX) in CCTE's 96-well Estrogen Receptor Transactivation Assay without AIME metabolic competence (metabolism negative), Deisenroth Lab (AID 2284029). The essentials:
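Chemicals (10-point series, 0.002-200 uM) were incubated 2 h with alginate-water microspheres lacking S9. The conditioned medium was then transferred onto VM7Luc4E2 cells for 24 h. Viability was measured by protease-substrate cleavage to a fluorescent probe, with loss of signal fitted bidirectionally; n≥4 experimental replicates.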

Several values for one entry are separate records, joined by “and”; a condition that tells them apart may be missing. Equal entries are not always repeated. Results filed as inconclusive are left out. A structure can be active in one record and inactive in another. Activity calls are given as the source filed them. Rule for the calls, unless noted: active = hit-call score of the fitted dose curve at least 0.9, where 1 is the maximum; inconclusive = response in the unintended direction; inactive = score below 0.9.

In general, AC50 refers to the midpoint of the concentration-response curve, whichever way the signal moves.

Sequence of Estrogen receptor (Homo sapiens) (P03372 whole entry, looked up): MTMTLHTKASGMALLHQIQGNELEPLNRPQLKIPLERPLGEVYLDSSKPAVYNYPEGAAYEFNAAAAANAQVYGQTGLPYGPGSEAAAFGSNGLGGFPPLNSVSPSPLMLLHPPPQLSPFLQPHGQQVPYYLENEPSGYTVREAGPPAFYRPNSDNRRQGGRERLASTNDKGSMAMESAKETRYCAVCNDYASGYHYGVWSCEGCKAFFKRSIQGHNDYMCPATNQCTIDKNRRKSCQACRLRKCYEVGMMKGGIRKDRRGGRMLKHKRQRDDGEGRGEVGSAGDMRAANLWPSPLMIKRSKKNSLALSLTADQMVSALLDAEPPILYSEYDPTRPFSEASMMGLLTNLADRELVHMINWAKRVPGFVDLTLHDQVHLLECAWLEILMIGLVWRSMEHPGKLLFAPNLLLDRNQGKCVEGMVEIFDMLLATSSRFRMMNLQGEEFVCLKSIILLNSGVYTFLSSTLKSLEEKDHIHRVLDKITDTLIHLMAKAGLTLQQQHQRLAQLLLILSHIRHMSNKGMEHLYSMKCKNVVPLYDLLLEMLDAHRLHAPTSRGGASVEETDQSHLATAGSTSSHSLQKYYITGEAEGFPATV

Regarding `CCCCCCC(=O)O`, the result in test [1] and in test [2] was inactive.
With `C=C(C)C(=O)OCCC(F)(F)C(F)(F)C(F)(F)C(F)(F)C(F)(F)C(F)(F)F`, the compound was called inactive in test [3], in test [4], in test [5] and in test [6].
As for `OCCC(F)(F)C(F)(F)C(F)(F)C(F)(F)C(F)(F)C(F)(F)F`, the compound was called inactive in test [3], in test [7], in [1], in [8], in [4] and in test [2]. Further, the result in test [5] and in test [6] was inactive.
As for `CCCCC(CC)COC(=O)CCCCC(=O)OCc1ccccc1` (configuration not stated), the call in test [7], in [1] and in test [2] was inactive.
`CCCCCCCCCCCCCCCS(=O)(=O)Oc1ccccc1`: the AC50 in test [1] was 9.6 µM (active). Besides, the compound was classed as inactive in test [8] and in [2].
As to `CN1CCC[C@H]1c1cccnc1`, the outcome in test [3], in test [7], in [1], in test [8], in [4] and in test [2] was inactive. In addition, the call in test [5] and in test [6] was inactive.
As to `O=C(/C=C/c1ccc(O)cc1)CC(=O)/C=C/c1ccc(O)cc1`, in test [9], the outcome was inactive.
Turning to `CC(C)(C)c1ccc(O)c(C(C)(C)C)c1`, the AC50 in test [9] is 155 µM (active); in test [10] it was 163 µM (active); in [7], 171 µM (active); in test [8], 179 µM (active); in test [2], 77.6 µM (active).
Regarding `ClC1=C(Cl)C(Cl)(Cl)C(Cl)=C1Cl`, the outcome in test [7], in test [1] and in test [2] was inactive.
With `C[C@@H]1C[C@H]2[C@@H]3CCC4=CC(=O)C=C[C@]4(C)[C@@]3(F)[C@@H](O)C[C@]2(C)[C@@]1(O)C(=O)COP(=O)(O)O`, the outcome in test [7] and in [2] was inactive.
As to `O=C(O)c1ccccc1C(c1ccc(O)cc1)c1ccc(O)cc1`, the result in test [7] and in test [8] was inactive. Also, the AC50 in [1] was 98.9 µM (active); in test [2], 126 µM (active).
Consider `CCCCC[C@H](O)CC(=O)CCc1ccc(O)c(OC)c1`, for which the compound was called inactive in test [9] and in test [10].
With `COc1ccc([N+](=O)[O-])cc1N`, the AC50 in test [7] and in test [8] was 100 µM (active) throughout. In addition, the outcome in test [1] and in test [2] was inactive.
As for `OCCC(F)(F)C(F)(F)C(F)(F)C(F)(F)C(F)(F)C(F)(F)C(F)(F)C(F)(F)F`, the call in [3], in test [1], in test [4], in [2] and in test [5] was inactive. For the same compound, the AC50 in [6] is 26 µM (active).
With `Cc1ccc(S(=O)(=O)O)c(C)c1`, the outcome in [7], in [1], in test [8] and in [2] was inactive.
`CCCCOCCO`: the result in test [1], in [8] and in test [2] was inactive.
For `COCC(C)OCC(C)O` (configuration not stated), the compound was called inactive in test [7], in test [1] and in test [2].
Turning to `N#C[C@@H]1CC(F)(F)CN1C(=O)CNC1CC2CCC(C1)N2c1ncccn1` (some centres not stated), the compound was classed as inactive in test [7], in test [1], in test [8] and in test [2].
`CCCCCCCCCCCCN1CCCC1=O`: the values for the AC50 in [7] and in [8] were 100 µM (active) and 57.1 µM (active), respectively. The result in test [2] was inactive.
For the compound `Oc1cc2ccccc2c2ccccc12`, the AC50 in test [7] was 19 µM (active); in test [8], 10.3 µM (active). Besides, the result in [2] was inactive.
`COc1cc(CCC(=O)CC(=O)CCc2ccc(O)c(OC)c2)ccc1O`: the figures for the AC50 in [9] and in [10] were 150 µM (active) and 164 µM (active), respectively.
For the compound `CC1=C(/C=C/C(C)=C/C=C/C(C)=C/C(=O)O)C(C)(C)CCC1`, the values for the AC50 in test [3], in [4] and in test [5] were 2.98 µM (active), 15 µM (active) and 4.01 µM (active), respectively.
For `CC(O)CO` (configuration not stated), the compound was classed as inactive in test [3], in [4], in [5] and in test [6].
As for `CCCCCCCC(=O)O`, the outcome in test [7], in test [1] and in [8] was inactive. For the same compound, in [2], the AC50 is 42.1 µM (active).
Consider `CC#C[C@]1(O)CC[C@H]2[C@@H]3CCC4=CC(=O)CCC4=C3[C@@H](c3ccc(N(C)C)cc3)C[C@@]21C`, for which the AC50 is 8.04 µM (active) in test [3]; 4.73 µM (active) and 17.8 µM (active) in [4]; 5.1 µM (active) in test [5]; 2.8 µM (active) and 15 µM (active) in test [6]. The outcome in test [3], in test [7], in test [1], in test [8], in test [2] and in test [5] was inactive.
On to `c1ccc2cc3c(ccc4ccccc43)cc2c1`, for which the compound was classed as inactive in test [9], in [10], in [3], in test [8], in [4] and in test [5]. The compound was classed as inactive in [6]. The AC50 in test [2] is 64.2 µM (active).
For the compound `CCCCCCCCC(=O)O`, the call in [7], in [1], in test [8] and in [2] was inactive.
For `COC(=O)CCCCC(=O)OC`, the result in [1] and in [2] was inactive.
`c1ccc2c(c1)ccc1ccccc12`: the result in test [10], in test [3], in test [4], in test [5] and in test [6] was inactive.
`CCN(CC)CCNc1ccc(CNC=O)c2sc3ccc(OC)cc3c(=O)c12`: the half-maximal activity concentration (AC50) is 130 µM (active) in test [7], 26.2 µM (active) in test [1], 120 µM (active) in test [8] and 5.72 µM (active) in test [2].
As for `O=c1c(-c2ccc(O)cc2)coc2cc(O)ccc12`, in test [9], the outcome was inactive.
On to `OC1CCCCC1`, for which the compound was classed as inactive in [7], in test [1], in test [8] and in test [2].
Take `c1ccc2c(c1)Cc1ccccc1-2`: the call in [3], in test [4], in [5] and in [6] was inactive.
As for `CCCCC(CC)COC(=O)CCCCC(=O)OCC(CC)CCCC` (configuration not stated), the compound was called inactive in test [9] and in [10].
